Measured values published in PubChem BioAssay (NCATS).
“And” between values parts separate entries of the source, which are not always exact repeats. Equal values may be shown once.

Assay: qHTS profiling of the MIPE4 collection as inhibitors of Plasmodium falciparum (DD2) proliferation (AID 743345)
Conditions: P. falciparum Dd2 in erythrocytes, SYBR Green DNA, 72 h; at 28.5 µM (top of the series) unless noted
Text: Plasmodium falciparum is a virulent malarial parasite that kills 1-2 million people worldwide each year. Transmitted by mosquitoes, the sporozoite form of the parasite enters the blood stream to infect hepatocytes, where they become merozoites that infect red blood cells (erythrocytes). Within erythrocytes, merozoites begin a […] cycle of growth and division, after which the parasite is released to infect new red blood cells. Gametocytes, which form within erythrocytes as well, circulate in the bloodstream and are ingested by the mosquito, thereby completing the life cycle. To profile malarial isolates for differential chemical responses and to identify inhibitors of malarial growth, an assay that measures P. falciparum growth and replication within erythrocytes was employed. This assay uses a DNA binding fluorescent dye (SYBR Green) to detect parasite DNA following cell lysis. Because mature erythrocytes lack DNA, only Plasmodium-derived DNA is detected.
The SYBR Green viability assay was adapted from a method described previously (Plouffe et al., 2008). For screening 3 ul culture medium was dispensed into 1536 well black clear bottom plates (Aurora Biotechnologies) using a Multidrop Combi (Thermo Fisher Scientific Inc.), 23 nL compounds in DMSO were added by a pin tool (Kalypsys), and 5 ul of erythrocytes infected with P. falciparum (0.3% parasitemia, 2.5% hematocrit final concentration) were added. The plates were incubated at 37 C in a humidified incubator in 5% CO2 for 72 h, and 2 ul lysis buffer (20 mM Tris HCl, 10 mM EDTA, 0.16% saponin, 1.6% triton X, 10X SYBR Green I supplied as 10,000X […] by Invitrogen) was added to each well. The plates were mixed for 25 sec with gentle shaking and incubated overnight at room temperature in the dark. The following morning, fluorescence intensity at 485(14) nm excitation and 535(25) nm emission wavelengths was measured on an EnVision (Perkin Elmer) plate reader. Plate reads were normalized relative to the control inhibitor (0.29 uM artemisinin) and vehicle (DMSO) wells present on each plate and then corrected by an algorithm using vehicle-only control plates at the beginning and end of the compound plate stack.

| SMILES | parasite growth remaining, % of DMSO control (lower = more inhibition) |
| --- | --- |
| CC(C)OC(=O)CCCC=CC[C@@H]1[C@H](C=C[C@@H](O)COc2cccc(C(F)(F)F)c2)[C@H](O)C[C@@H]1O | 76.3% |
| COCCOc1nc(-c2ccc(Cl)c(Cl)c2)n(-c2ccc(NC(=O)CCl)cc2)n1 | 64% |
| Cn1c(N2CCCCS2(=O)=O)nc(C(=O)NCc2ccc(F)cc2)c(O)c1=O | 104% |
| COc1ccc(C2Sc3ccccc3N(CCN(C)C)C(=O)C2OC(C)=O)cc1 (stereo not given) | 81% and 97.9% |
| CCOc1ccc(Nc2nc(-c3c(C)nc4ccccn34)cs2)cc1 | 17.3% |
| Nc1ncnc2c1ncn2[C@@H]1O[C@H](CO)C[C@@H]1O | 56.1% |
| CO[C@H]1C=CC=C(C)C(=O)NC2=CC(=O)C(NCCN(C)C)=C(C[C@@H](C)C[C@H](OC)[C@@H](O)[C@@H](C)C=C(C)[C@@H]1OC(N)=O)C2=O | 6.82% |
| CC(=O)N(C)C1(c2ccccc2)CCN(CCC[C@]2(c3ccc(Cl)c(Cl)c3)CCCN(C(=O)c3ccccc3)C2)CC1 | 7.14% |
| O=C(CCc1ccc(O)cc1)c1c(O)cc(O)cc1O[C@@H]1O[C@H](CO)[C@H](O)[C@H](O)[C@H]1O | 79.6% |
| O=c1cc(-c2ccc(O)cc2)oc2cc(O)cc(O)c12 | 42.9% |
| O=C1NC(=O)C(=Cc2ccc3nccnc3c2)S1 | 92.6% [at 9.64 µM] |
| COc1ccc(-c2coc3cc(O)cc(O)c3c2=O)cc1 | 99.4% |
| NC(=O)c1cccc2[nH]c(-c3ccc([C@H]4CCCN4)cc3F)nc12 | 43.5% |
| CC(C)(C)OC(=O)N[C@H]1CCCCCC=C[C@@H]2C[C@@]2(C(=O)NS(=O)(=O)C2CC2)NC(=O)[C@@H]2C[C@@H](OC(=O)N3Cc4cccc(F)c4C3)CN2C1=O | 40.6% |
| C[C@]12CCC3c4ccc(O)cc4CCC3C1CCC2=O (stereo not given in full) | 75.4% |
| N#Cc1ccc(NC(=O)Nc2ccccc2Br)c2n[nH]nc12 | 65.9% |
| O=c1c(-c2ccc(O)cc2)coc2cc(OC3O[C@H](CO)[C@H](O)[C@H](O)[C@H]3O)cc(O)c12 (stereo not given in full) | 88.8% |
| O=C(NCc1ccccc1)c1csc(Nc2ccncn2)n1 | 79.6% |
| CO[C@H]1C[C@@H]2CC[C@@H](C)[C@@](O)(O2)C(=O)C(=O)N2CCCC[C@@H]2C(=O)O[C@H]([C@@H](C)C[C@@H]2CC[C@H](O)[C@H](OC)C2)CC(=O)[C@H](C)C=C(C)[C@@H](O)[C@@H](OC)C(=O)[C@H](C)C[C@H](C)C=CC=CC=C1C | 9.31% |
| Cc1ccccc1C(C(=O)NC1CCCCC1)N(C(=O)Cn1ccnc1C)c1cccc(F)c1 (stereo not given) | 36.3% |

| SMILES | parasite growth remaining, % of DMSO control (lower = more inhibition) |
| --- | --- |
| CCC(=O)O[C@]1(C(=O)CO)CC[C@H]2[C@@H]3CCC4=CC(=O)CC[C@]4(C)[C@@H]3CC[C@@]21C | 93.6% |
| COCCCCC(=NOCCN)c1ccc(C(F)(F)F)cc1 | 56.9% |
| N#CC1(c2ccc(NC(=O)c3cccnc3NCc3ccncc3)cc2)CCCC1 | 72.9% |
| Cc1ccc(/C=N/NC(=O)c2ccccc2Oc2ccccc2)o1 | 103% |
| COc1ccc2cc(-c3nc(-c4ccc(S(C)=O)cc4)[nH]c3-c3ccncc3)ccc2c1 (stereo not given) | 9.3% |
| N#CC(=C(N)Sc1ccccc1N)C(C#N)=C(N)Sc1ccccc1N | 12.1% |
| CC=CC(=O)N(CC)c1ccccc1C | 104% |
| O=C(NC1CCOCC1)c1ccc(-c2cc(-c3cn[nH]c3-c3ccccn3)ccn2)cc1 | 82.7% |
| O=c1cc(-c2ccccc2)oc2cc(O)cc(O)c12 | 89.3% |
| O=c1cc(N2CCOCC2)oc2c(-c3cccc4c3sc3ccccc34)cccc12 | 28.4% |
| COc1cc(NC(=O)c2ccc(-c3ccc(Cl)cc3)o2)cc(OC)c1 | 97.8% |
| COc1cc(N2CCC(N3CCN(C)CC3)CC2)ccc1Nc1ncnc(Nc2ccccc2S(=O)(=O)C(C)C)n1 | 8.1% |
| O=C(O)c1cc(O)c2c(c1)C(=O)c1cccc(O)c1C2=O | 73.9% [at 57.5 µM] |
| O=c1cc(CN2CCOCC2)occ1OCCCCCSc1ccnc2cc(C(F)(F)F)ccc12 | 56.7% |
| Cc1ccc(C(=O)Nc2cccc(C(F)(F)F)c2)cc1Nc1nc(-c2cccnc2)nc2c1cnn2C | 12% |
| Cc1cccc(Nc2nc(-c3ccncc3)cs2)c1 | 71% |
| CN(C)C1CCN(C(=O)c2ccc(NC(=O)Nc3nc(N4CCOCC4)nc(N4CCOCC4)n3)cc2)CC1 | 7.83% |
| COc1cc2ncnc(-n3nc(-c4ccccn4)nc3N)c2cc1OC | 31.2% |
| C=CCc1ccc(O)c(-c2ccc(O)c(CC=C)c2)c1 | 75.6% |
| COc1ccc2c(Oc3ccc(NC(=O)c4c(C)n(CC(C)(C)O)n(-c5ccccc5)c4=O)cc3F)ccnc2c1 | 60.9% |
